# From the supplement of paper PMC12067093, “Discovery and optimisation of a covalent ligand for TRIM25 and its application to targeted protein ubiquitination” (Chemical Science, 2025)
# Targets with the largest changes are over-represented here; the source holds about 21,000 in all.
# Target: CLIC1_O00299_191_LHIVQVVCKK (UniProt O00299)
# Test: probe-labelled cysteine peptide fold change vs DMSO (competition) (log2 fold change); higher = less target engagement (more negative = stronger competition)
# Conditions: THP-1, incubation time: 4 h
# 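Also: competitive chemoproteomic profiling in live THP-1 cells with an iodoacetamide desthiobiotin (IA-DTB) probe, comparing probe-labelled peptide intensities in compound-treated cells against DMSO-treated controls.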
compound,measurement,setting,value
CC1Cc2ccccc2N1C(=O)C1CCCN(C(=O)CCl)C1 (mixture of isomers) [TRIM25 ligand 11 (diastereomer mixture)],probe-labelled cysteine peptide fold change,10 µM,-0.428
same,probe-labelled cysteine peptide fold change,50 µM,-0.575
